Bioassay records deposited in PubChem by National Center for Advancing Translational Sciences (NCATS).
DT40 TDP1 no CPT: qHTS for Inhibitors of human tyrosyl-DNA phosphodiesterase 1 (TDP1): qHTS in cells in absence of CPT; Potency, µM (titrated, usually from 46.2 µM), without a hit: at the highest dose activity change, negative = growth inhibition, hits mostly inhibitors; DT40 Tdp1-/- hTDP1 cells, no CPT, ATP luminescence, 48 h; hit rate 15% among 420,000; note: potency is the fitted concentration of half-maximal effect; nearly all actives have a fitted effect of over 55% in size
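Seeded 400 DT40-hTDP1 cells/well (vehicle DMSO, no 20 nM CPT); pinned compounds; ≥48 hr at 37 °C; CellTiter-Glo luminescence as viability measure.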
ELG1 DNA repair: inhibitors of ELG1-dependent DNA repair in HEK293T cells. HEK293T ELG1-luciferase reporter, luminescence, 16 h; DNA damage induced by 5-fluorouridine. Potency, µM (top dose mostly 46.1 µM), for inactives: at the highest dose activity change, negative = inhibition, hits mostly inhibitors. hit rate 2.3% among 330,000. AID 504467; note: potency is the fitted concentration of half-maximal effect; nearly all actives have a fitted effect of over 55% in size
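Luminescence from the luciferase reporter, measured 30 min after ONE-Glo reagent at room temperature, was the read-out. Beforehand, 2,000 cells per well were exposed for 16 hr at 37 °C to 5-fluorouridine together with compound or vehicle.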
HT1080NT lethal: kills 2HG-producing HT-1080-NT fibrosarcoma cells; Potency, µM (titrated, usually from 46.1 µM), for inactives: at the top dose activity, negative = less viability, most hits filed as cytotoxic; HT-1080-NT fibrosarcoma viability, CellTiter-Glo ATP luminescence, 48 h; AID 686970; hit rate 1.6% among 360,000;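 note: NT is the 2HG producing partner of a matched IDH1 knockdown line; potency is the fitted concentration of half-maximal effect; 0% = DMSO-treated cells and -100% = media-only wells without cells; nearly all actives have a fitted effect of over 55% in size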
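Viability of the 2HG-overproducing fibrosarcoma line after 48 hours of compound exposure at 37 degrees C was determined by luminescence with CellTiter-Glo, and concentration-effect curves were then fitted and categorized.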
HT1080 IDH1KD tx: HT-1080 IDH1 knockdown cell toxicity (counter line); HT-1080 IDH1 knockdown viability, ATP luminescence, 48 h; Potency, µM (series often up to 46.1 µM), for inactives: at the highest dose activity, negative = toxicity, hits mostly cytotoxic; hit rate 2% among 360,000;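 note: potency is the fitted concentration of half-maximal effect; 0% = DMSO wells and -100% = cell-free medium wells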
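In this qHTS, HT-1080 cells depleted of IDH1 are exposed for 48 h at 37 °C to compound titrations. Toxicity is scored from CellTiter-Glo luminescence, with DMSO as full viability and medium alone as none.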
TDP1 cell CPT: growth inhibition of DT40 Tdp1-/-;hTDP1 cells with camptothecin (screen for TDP1 inhibitors); chicken DT40 Tdp1-/-;hTDP1 cells + 20 nM CPT, ATP luminescence, 48 h; Potency, µM (top dose mostly 46.2 µM), inactives show at the top dose activity change, negative = growth inhibition, hits mostly inhibitors; hit rate 12% among 420,000; note: potency is the fitted concentration of half-maximal effect; nearly all actives have a fitted effect of over 55% in size
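Cell growth measured by CellTiter-Glo luminescence after a minimum 48 h, 37 C compound exposure with 20 nM CPT in Tdp1-knockout DT40 cells stably expressing hTDP1, seeded 400/well; qHTS titration format.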
IL1B secr inh: inhibitors of inflammasome signaling (IL-1 beta secretion) | activity change, % at 57.5 µM | AID 743279 | THP-1 LPS/ATP IL-1B secretion, AlphaLISA, 16 h; active compounds read low | hit rate 4.7% among 360,000; in the data active = activity change below about -50%; inconclusive = mostly about -30% to -49%
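Secreted IL-1B measured by AlphaLISA bead assay after 16 h compound exposure of THP-1 cells; compounds (final up to 57.5 uM) added 1 h before LPS (250 ng/mL) and ATP (1.25 mM) stimulation; lower signal means less secretion.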
ELG1 FLuc counter: luciferase inhibition in cell-free luciferin readout for ELG1 hits. shares compounds with ELG1 DNA repair. cell-free firefly luciferase luminescence counter-screen, ViewLux. Potency, µM (highest dose often 46.1 µM), for inactives: at the top dose activity change, negative = inhibition, most hits filed as inhibitors. hit rate 3% among 350; note: potency is the fitted concentration of half-maximal effect
ELG1-Luc inh: human ELG1 repair inhibition, luciferase-tagged ELG1 confirmation; shares compounds with ELG1 DNA repair; HEK293T ELG1-luciferase levels, luminescence; cells co-treated with 5-fluorouridine; Potency, µM (highest dose often 46.1 µM), without a hit: at the highest dose activity change, negative = inhibition, usual class: inhibitors; hit rate 68% among 670; AID 624248; note: potency is the fitted concentration of half-maximal effect; nearly all actives have a fitted effect of over 55% in size
Target sequence (Q96QE3 whole entry, looked up): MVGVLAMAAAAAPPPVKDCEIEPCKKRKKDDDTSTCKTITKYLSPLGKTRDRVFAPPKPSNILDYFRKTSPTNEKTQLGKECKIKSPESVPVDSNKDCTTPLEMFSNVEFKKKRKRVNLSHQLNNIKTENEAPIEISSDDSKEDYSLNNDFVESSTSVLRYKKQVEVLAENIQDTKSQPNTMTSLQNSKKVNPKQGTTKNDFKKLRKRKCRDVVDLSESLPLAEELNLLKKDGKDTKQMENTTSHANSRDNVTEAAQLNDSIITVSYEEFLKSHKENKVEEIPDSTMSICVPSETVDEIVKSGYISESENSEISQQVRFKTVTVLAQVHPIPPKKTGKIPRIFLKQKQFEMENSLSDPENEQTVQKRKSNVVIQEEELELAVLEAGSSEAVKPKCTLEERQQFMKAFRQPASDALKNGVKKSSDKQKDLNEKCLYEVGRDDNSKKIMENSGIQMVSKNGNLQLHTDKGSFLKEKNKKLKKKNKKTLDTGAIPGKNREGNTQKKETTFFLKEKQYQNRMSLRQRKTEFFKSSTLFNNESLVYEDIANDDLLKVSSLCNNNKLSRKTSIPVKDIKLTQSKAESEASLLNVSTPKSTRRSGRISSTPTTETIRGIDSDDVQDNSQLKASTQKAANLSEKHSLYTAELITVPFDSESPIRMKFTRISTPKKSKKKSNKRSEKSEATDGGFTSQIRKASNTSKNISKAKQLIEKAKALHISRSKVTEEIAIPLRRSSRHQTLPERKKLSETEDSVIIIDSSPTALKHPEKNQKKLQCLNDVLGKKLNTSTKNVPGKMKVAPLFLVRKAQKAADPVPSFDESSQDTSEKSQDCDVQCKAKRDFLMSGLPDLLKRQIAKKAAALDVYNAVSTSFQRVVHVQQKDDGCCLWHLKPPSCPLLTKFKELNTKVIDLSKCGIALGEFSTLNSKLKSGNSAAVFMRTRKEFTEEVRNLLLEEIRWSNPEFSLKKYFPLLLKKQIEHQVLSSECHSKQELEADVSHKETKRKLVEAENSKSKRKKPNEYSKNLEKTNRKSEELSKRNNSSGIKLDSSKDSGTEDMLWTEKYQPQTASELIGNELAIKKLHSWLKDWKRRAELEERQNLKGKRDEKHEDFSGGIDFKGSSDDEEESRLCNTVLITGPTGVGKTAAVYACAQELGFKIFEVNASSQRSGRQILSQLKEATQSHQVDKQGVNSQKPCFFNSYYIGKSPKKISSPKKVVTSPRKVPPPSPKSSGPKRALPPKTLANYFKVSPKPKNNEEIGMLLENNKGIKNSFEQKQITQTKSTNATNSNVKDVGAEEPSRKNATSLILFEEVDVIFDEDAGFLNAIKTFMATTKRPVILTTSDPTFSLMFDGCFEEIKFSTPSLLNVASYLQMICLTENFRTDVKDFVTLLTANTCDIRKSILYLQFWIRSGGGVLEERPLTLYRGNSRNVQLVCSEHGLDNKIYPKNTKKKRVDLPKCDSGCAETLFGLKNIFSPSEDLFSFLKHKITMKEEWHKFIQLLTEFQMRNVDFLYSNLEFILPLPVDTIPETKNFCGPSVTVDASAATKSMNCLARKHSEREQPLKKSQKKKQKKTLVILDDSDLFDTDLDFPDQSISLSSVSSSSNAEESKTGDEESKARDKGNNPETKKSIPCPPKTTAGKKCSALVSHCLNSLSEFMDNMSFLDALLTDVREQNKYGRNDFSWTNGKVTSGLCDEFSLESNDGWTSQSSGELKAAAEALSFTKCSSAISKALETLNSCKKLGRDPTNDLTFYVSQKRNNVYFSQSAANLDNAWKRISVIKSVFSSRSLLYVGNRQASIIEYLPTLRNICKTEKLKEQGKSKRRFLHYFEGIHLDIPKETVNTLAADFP
ELG1 MMS Luc: MMS-stimulated human ELG1 repair inhibition, confirmed; shares compounds with ELG1 DNA repair; HEK293T luciferase-tagged ELG1 level, MMS stimulated; Potency, µM (top dose mostly 46.1 µM), without a hit: top-dose activity change, negative = inhibition, usual class: inhibitors; hit rate 53% among 670; note: potency is the fitted concentration of half-maximal effect; nearly all actives have a fitted effect of over 60% in size
ELG1 5FU viab: confirmation of ELG1 repair inhibitors: viability with 5FU. 670 tested, under 10 active. shares compounds with ELG1 DNA repair. cell viability with 5-FU, ELG1-dependent repair. Potency, µM (titrated, usually from 46.1 µM), without a hit: at the highest dose activity change, negative = viability loss, usual class: cytotoxic. AID 624250;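 note: ELG1-luc HEK293T cells cotreated with 5-fluorouridine at 10 µM final; potency is the fitted concentration of half-maximal effect; viability measured 16 h after compound addition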
ELG1 MMS viab: confirmation of ELG1 repair inhibitors: viability with MMS. shares compounds with ELG1 DNA repair. Cell viability with MMS, ELG1-dependent DNA repair. Potency, µM (highest dose often 46.1 µM), without a hit: top-dose activity change, negative = viability loss, hits mostly cytotoxic. hit rate 33% among 670. AID 624251;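 note: ELG1-luc HEK293T cells co-treated with 10 µM MMS; potency is the fitted concentration of half-maximal effect; viability read 16 h after compound addition; nearly all actives have a fitted effect of over 60% in size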
Cell viab unstim: unstimulated viability counter-screen for ELG1 repair hits | hit rate 8% among 900 | shares compounds with ELG1 DNA repair | cell viability counter-screen, unstimulated, luminescence | Potency, µM (doses to about 45.9 µM), inactives show at the highest dose activity change, negative = loss of viability, actives largely listed as cytotoxic | AID 624252;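 note: potency is the fitted concentration of half-maximal effect; compound exposure lasted 16 hours before reading; nearly all actives have a fitted effect of over 55% in size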
FLuc enzyme: counter-screen for ELG1 repair inhibitors: firefly luciferase inhibition; shares compounds with ELG1 DNA repair; purified firefly luciferase, luminescence counter-screen; hit rate 10% among 350; Potency, µM (series often up to 57.5 µM), for inactives: at the highest dose activity, negative = inhibition, hits mostly inhibitors; AID 624253; note: potency is the fitted concentration of half-maximal effect
An asterisk follows results filed as active; ? = inconclusive; · = no result shown. Hits are enriched below; roughly 19% of the tested compounds scored in any of these assays. Unless noted, calls come from the whole dose curve; as a rule, active = well fitted curve in the direction sought with a large enough effect; inconclusive = small, poorly fitted or top-dose-only effect, or another doubt; inactive = no such curve, though single readings can be large; an effect the other way counts as inactive or inconclusive. Unless noted, % is set by controls: 0 for no effect and ±100 for the full control effect.

SMILES	DT40 TDP1 no CPT	ELG1 DNA repair	HT1080NT lethal	HT1080 IDH1KD tx	TDP1 cell CPT	IL1B secr inh	ELG1 FLuc counter	ELG1-Luc inh	ELG1 MMS Luc	ELG1 5FU viab	ELG1 MMS viab	Cell viab unstim	FLuc enzyme
O=C1NC(Cc2ccc(O)cc2)c2nc3ccc(Br)cc3c(=O)n2-c2ncccc21 (stereo not drawn)	?	·	-22.7%	-28.9%	-13.8%	21.1	·	·	·	·	·	·	·
COc1cc2nc(CN(CCC(C)C)Cc3nc4cc(OC)c(OC)cc4c(=O)[nH]3)[nH]c(=O)c2cc1OC	-8.3%	1.46µM*	-5.0%	1.2%	2.3%	-17.6	·	2.81µM*	?	?	6.8%	-16.9%	·
CC1CCC(NC(=O)CN2C(=O)NC(C)(C)C2=O)CC1 (stereo not drawn)	2.5%	23.4%	13.5%	4.5%	-8.7%	6.0	70.9%	·	·	·	·	-17.4%	-3.2%
COc1ccccc1NC(=O)N1CCN(c2ccccc2F)CC1	-3.4%	?	21.7%	13.4%	-15.6%	-26.8	·	·	·	·	·	·	·
O=C(c1ccc(Cl)c(S(=O)(=O)N2CCOCC2)c1)N1CCN(c2ccccc2)CC1	?	0.082µM*	-3.3%	0.7%	?	1.9	47.8%	?	-2.0%	-6.7%	-17.0%	?	-7.0%
O=C1CCC[C@@H]2Cc3nc4cc5c(cc4cc3[C@@H]3CCN1[C@H]23)OCO5	15.8µM*	·	-0.1%	-0.7%	18.4µM*	-10.5	·	·	·	·	·	?	·
Cc1ccc(F)c(S(=O)(=O)NC(=O)C2(C)CCN2C(=O)c2ccc(C3CCCCC3)cc2)c1 (stereo not drawn)	?	·	-17.7%	-1.3%	-20.6%	33.8	·	·	·	·	·	·	·
Nc1nc(N2CCN(c3ccccn3)CC2)nc2ccccc12	?	?	-4.9%	-1.7%	-27.5%	-22.5	·	·	·	·	·	·	·
CC(=O)c1c(C)[nH]c(C(=O)Nc2cccc(S(=O)(=O)N3CCCC3)c2)c1C	?	?	3.3%	0.1%	?	9.9	·	·	·	·	·	?	·
O=C(COc1ccc(C(=O)NCC2CCCO2)cc1)Nc1cccc(C(F)(F)F)c1 (stereo not drawn)	?	3.26µM*	1.4%	-6.0%	?	2.9	·	?	?	11.0%	?	-4.1%	·
Cc1c(Cc2ccccc2)c(=O)oc2cc(OCC(=O)N3CCC(C(N)=O)CC3)ccc12	?	0.82µM*	1.9%	-6.9%	?	25.4	-0.5%	?	28.1µM*	?	25µM*	-13.8%	?
O=S(=O)(c1c(Cl)cc(Br)cc1Cl)N1CCN(C(=S)NC2CC2)CC1	?	4.11µM*	-9.8%	-5.8%	?	-84.6*	·	3.97µM*	15.8µM*	?	14.1µM*	-12.4%	·
O=C(COC(=O)C12CC3CC(CC(C3)C1)C2)NNC(=O)c1ccccc1	1.0%	6.3%	7.1%	-0.2%	-15.7%	7.4	·	·	·	·	·	·	·
Cc1ccc(-c2nc3ccccc3n3nnnc23)cc1	7.31µM*	?	2.6%	2.4%	13µM*	2.2	59.3%	·	·	·	·	3.4%	?
O=C(/C=C/c1ccc(O)cc1)c1ccccc1	?	?	-4.2%	-5.0%	-24.7%	?	·	·	·	·	·	·	·
Cc1nn(-c2ccccc2)c(N2CCCC2)c1/C=N/NC(=O)c1cc(-c2ccccc2)nc2ccccc12	?	3.66µM*	-0.8%	1.2%	?	-20.6	·	7.91µM*	?	-5.6%	-7.6%	?	·
COc1cc2c(C(=O)Nc3ccccc3F)cn(C)c(=O)c2cc1OC	-5.7%	4.7%	-1.6%	4.1%	-7.4%	12.3	5.8%	17.7µM*	2.6%	?	?	-1.0%	4.0%
C[C@@]12C(=O)Nc3ccc(Br)cc3C(=O)N1[C@H]1c3ccccc3OC[C@@H]1[C@@H]2c1ccccc1	?	13.1%	-2.9%	-12.5%	?	-23.9	·	·	·	·	·	·	·
Cc1c(C)c2ccc(OCC(=O)N3CCN(C(=O)C4COc5ccccc5O4)CC3)cc2oc1=O (stereo not drawn)	2.31µM*	1.83µM*	0.7%	-13.2%	?	-7.3	·	3.97µM*	-17.6%	?	-6.2%	?	·
COCCNC(=O)c1cn(C)c2ccc(S(=O)(=O)N3CCCCC3)cc2c1=O	?	2.91µM*	-7.0%	?	?	6.4	·	?	?	-1.6%	-15.3%	?	·
Cc1ccc(-n2nc3c(=O)n(CC(=O)NCCc4ccccc4C)nc(C)c3c2C)cc1	?	3.66µM*	-8.3%	-3.9%	?	-10.1	·	?	9.96µM*	-13.4%	9.96µM*	?	·
